Screening data deposited in PubChem BioAssay by National Center for Advancing Translational Sciences (NCATS).
HP1b chromo inh: HP1-beta chromodomain-methylated histone interaction inhibition; hit rate 0.56% among 390,000; AlphaScreen HP1-beta / biotin-H3K9me3 peptide binding; P83916; AID 540317; Potency, µM (series often up to 114 µM), inactives show at the highest dose activity change, negative = inhibition, hits mostly inhibitors; further: potency means the concentration at half of the fitted maximal effect; nearly all actives have a fitted effect of over 70% in size
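AlphaScreen: HP1-beta (50 nM) preformed 30 min with biotin-H3(1-18)K9me3 peptide (50 nM) in PBS pH 7.4, 0.01% Tween-20. Compound added for 30 min at RT, then streptavidin donor/nickel chelate acceptor beads (10 ug/mL) for 30 min.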
BAZ2B block: BAZ2B (human) inhibition; Q9UIF8; AlphaScreen BAZ2B-H3K14Ac peptide displacement; Potency, µM (series often up to 114 µM), for inactives: top-dose activity change, negative = inhibition, actives largely listed as inhibitors; hit rate 4.4% among 360,000; further: potency means the concentration at half of the fitted maximal effect; on the % scale 0 is the no-effect control and ±100 the full control effect; nearly all actives have a fitted effect of over 60% in size
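Compounds, titrated to a top concentration of 110 uM, were incubated 30 min at room temperature with preformed BAZ2B/acetyl-K14 H3 peptide complex (50 nM each). Proximity signal was measured by AlphaScreen after 20 min with beads.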
G9a inh: inhibitors of human histone lysine methyltransferase G9a | Q96KQ7 | G9a H3K9 monomethylation, AlphaScreen, 2 h | Potency, µM (series often up to 102 µM), without a hit: at the highest dose activity, negative = inhibition, actives largely listed as inhibitors | hit rate 8.8% among 350,000 | AID 504332; further: potency means the concentration at half of the fitted maximal effect; on the % scale 0 is the no-effect control and ±100 the full control effect; nearly all actives have a fitted effect of over 75% in size
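AlphaScreen detection with an anti-monomethyl H3K9 antibody quantified product after a 2 h room-temperature reaction containing 500 nM biotinylated H3K9 peptide, 20 µM SAM and 20 nM enzyme, which had been preincubated 15 min with compound.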
JMJD2A Tudor inh: JMJD2A Tudor domain (human) inhibition; AlphaScreen JMJD2A-Tudor / H3K4me3 peptide binding; Potency, µM (highest dose often 114 µM), inactives show top-dose activity change, negative = inhibition, actives largely listed as inhibitors; hit rate 4.4% among 390,000; AID 504339; further: potency means the concentration at half of the fitted maximal effect; on the % scale 0 is the no-effect control and ±100 the full control effect; nearly all actives have a fitted effect of over 50% in size
L3MBTL1 block: L3MBTL1 (human) inhibition. Q9Y468. AlphaScreen L3MBTL1–H3K9me1 peptide binding. Potency, µM (doses to about 57.1 µM), for the others: at the top dose activity, negative = inhibition, actives largely listed as inhibitors. hit rate 0.66% among 230,000; further: potency means the concentration at half of the fitted maximal effect; on the % scale 0 is the no-effect control and ±100 the full control effect; nearly all actives have a fitted effect of over 60% in size
Target sequence (Q9Y468 whole entry, looked up): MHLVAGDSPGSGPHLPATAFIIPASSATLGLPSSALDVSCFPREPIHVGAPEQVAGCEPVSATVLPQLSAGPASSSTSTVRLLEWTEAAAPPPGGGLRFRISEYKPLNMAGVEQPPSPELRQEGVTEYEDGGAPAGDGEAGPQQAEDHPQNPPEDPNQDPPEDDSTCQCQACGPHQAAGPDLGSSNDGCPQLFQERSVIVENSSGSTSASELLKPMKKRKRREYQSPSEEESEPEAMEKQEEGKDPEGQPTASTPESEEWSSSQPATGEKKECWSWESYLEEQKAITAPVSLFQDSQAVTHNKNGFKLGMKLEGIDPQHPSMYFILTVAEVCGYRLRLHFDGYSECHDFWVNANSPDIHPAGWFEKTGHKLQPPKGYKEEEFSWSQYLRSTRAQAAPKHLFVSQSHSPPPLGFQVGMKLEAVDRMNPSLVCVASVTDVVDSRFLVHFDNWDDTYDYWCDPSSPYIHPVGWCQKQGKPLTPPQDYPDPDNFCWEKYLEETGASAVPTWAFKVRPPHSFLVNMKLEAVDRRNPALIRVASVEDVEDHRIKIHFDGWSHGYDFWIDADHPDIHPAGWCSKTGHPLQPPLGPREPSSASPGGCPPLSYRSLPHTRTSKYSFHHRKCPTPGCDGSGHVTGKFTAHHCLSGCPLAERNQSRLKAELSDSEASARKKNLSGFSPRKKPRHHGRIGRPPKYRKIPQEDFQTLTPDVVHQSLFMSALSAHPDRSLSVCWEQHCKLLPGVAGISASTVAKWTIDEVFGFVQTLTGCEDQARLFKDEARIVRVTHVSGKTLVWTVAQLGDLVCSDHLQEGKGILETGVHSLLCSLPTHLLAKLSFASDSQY
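AlphaScreen proximity signal between nickel-chelate acceptor and streptavidin donor beads (final 10 ug/mL) reports binding of 50 nM L3MBTL1 to 75 nM biotin-H3 K9me1 peptide; complex incubated with compounds 30 min at room temperature; cefsulodin titration as control.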
PI5P4K alpha inh: blocks human PI5P4K alpha kinase activity | P48426 | PI5P4Kalpha enzyme, ADP-Glo luminescence, 60 min; hits give low values | max response, % | hit rate 1.2% among 330,000; active means max response of -50% or lower; inconclusive means between -30% and -50%; inactive means -30% or higher; further: value at the top dose of about 77 µM; on the % scale 0 is the no-effect control and ±100 the full control effect
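PI5P4Kalpha ADP-Glo assay; 5 microM ATP final; 60 min RT reaction; HEPES pH 7.4/EGTA/CHAPS, 5% DMSO; controls lacking substrate or enzyme; luminescent end-point.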
* marks the source's active call; other numbers are inactive results; ? = inconclusive; . = no result shown; [ ] = another dose, or the depositor's remark. Compounds with a hit are over-represented: about 11% of the library has one in this group of screens. Unless noted, the call rests on the fitted dose curve; in most records, active means well fitted inhibition curve with a large enough effect; inconclusive means small, poorly fitted or top-dose-only effect; inactive means no such curve, though single readings can be large or run the other way.

SMILES | HP1b chromo inh | BAZ2B block | G9a inh | JMJD2A Tudor inh | L3MBTL1 block | PI5P4K alpha inh
Brc1ccccc1CN1CCN(Cc2c[nH]c3ccccc23)CC1 | 40µM* | . | . | 0.79µM* | . | 3
Cc1nnc2c(N3CCN(c4ccccc4F)CC3)nc3ccccc3n12 | 22% | 0% | 2%[59 µM] | -6% | . | .
Cc1n[nH]c(=S)n1-c1ccccc1 | 20% | -31% | . | 89µM* | -15% | 3
N#CCC(=O)NNc1c([N+](=O)[O-])cc(C(F)(F)F)cc1[N+](=O)[O-] | ? | 50µM* | 50µM* | ? | . | -18
CCC(CC)C(=O)Nc1cccc(-c2nc3cccnc3s2)c1C | -4% | -33% | -28%[59 µM] | -29% | . | .
COc1ccccc1-n1cnc2cc(NCc3ccco3)ccc21 | -23% | -60% | 35µM* | ? | -11% | -20
COC(=O)c1cc(NS(=O)(=O)c2ccc(N3CCOCC3)c([N+](=O)[O-])c2)cc(C(=O)OC)c1 | -4% | ? | ? | ? | -3% | -5
O=c1oc2c3c(ccc2c2ccccc12)OCN(Cc1ccccc1Cl)C3 | 39% | ? | 1.3µM* | -35% | . | .
CCCSc1nnc(-c2cnn(-c3ccccc3)c2-n2cccc2)n1C | 13% | -32% | 13µM* | 0% | . | -1
Cc1cc(Br)cc2c1N(Cc1ccccc1OC(C)C)C(=O)C2=O | ? | 6.3µM* | 8.9µM* | 18µM* | . | .
O=C(NCCCCCCNC(=O)c1cncc(O)c1)c1cncc(O)c1 | 16% | 50µM* | 71µM* | 16µM* | . | 2
Cc1nc(-c2coc3cc(O)c(C)cc3c2=O)cs1 | 29% | 10% | 53%[12.7 µM] | -3% | . | -3
COc1ccc(-c2nc(CN3CCC(C(=O)NCCCN4CCN(c5ccccc5F)CC4)CC3)c(C)o2)cc1OC | 23% | ? | -30%[59 µM] | -23% | . | .
Cc1ccccc1CC1SC(N=C(N)N)=NC1=O (stereo not given) | 35% | 3% | -7% | ? | 2% | 2
CCCN(CCC)C(=O)CSc1ncccc1C(=O)O | 23% | -1% | ? | 89µM* | ? | 4
CCCCC(=O)N/N=C/c1ccc(-c2ccc([N+](=O)[O-])cc2)o1 | 3% | -10% | -9% | -12% | -9% | -5
C[C@H](CCC(=O)NCC(=O)O)C1CC[C@H]2[C@H]3C(C[C@H](O)[C@]12C)[C@@]1(C)CC[C@@H](O)C[C@H]1C[C@H]3O (stereo not given in full) | . | . | 38%[59 µM] | . | . | .
COc1ccccc1NS(=O)(=O)c1ccc(N/N=C/c2c(C)nn(-c3ccccc3)c2N2CCCC2)c([N+](=O)[O-])c1 | ? | 4.5µM* | 4.5µM* | ? | ? | 1
COc1cc(CNCc2ccccn2)ccc1OCC(=O)NC1CCCCC1 | 28% | 56µM* | ? | ? | ? | 0
CSc1ccc(S(=O)(=O)N2CCC(C(=O)N3CCc4ccccc4C3)CC2)cc1 | 12% | -18% | 40µM* | -13% | . | 1
COc1cc(Cl)c(C)cc1NC(=O)CSCC#N | 46% | -3% | 6%[59 µM] | 0% | 3% | .
COc1ccc(CN(C)CC(=O)Nc2ccccc2C(F)(F)F)cc1 | 106% | 8% | 60% | 30% | 20% | 5
O=C(CCN1C(=O)/C(=C/c2ccc(F)cc2)SC1=S)NCCc1cnc[nH]1 | -25% | 18µM* | 28µM* | ? | . | -8
CSc1nc(-c2ccc(Cl)cc2)c(C#N)c(=O)[nH]1 | 17% | -17% | ? | 1% | 3% | -18
COCCNc1nc(NCc2cccc(OC)c2)c2sccc2n1 | . | . | . | . | . | -4
SMILES | HP1b chromo inh | BAZ2B block | G9a inh | JMJD2A Tudor inh | L3MBTL1 block | PI5P4K alpha inh
Cc1ccc(-c2cnn(-c3ccccc3)c2N)cc1 | 21% | 0% | 4% | -23% | . | ?
COc1ccc(S(=O)(=O)N2CCCCCC2)cc1 | 16% | -3% | -1%[59 µM] | -14% | . | 1
CC1C2(C)OCC(C#N)(C(=N)O2)C1(C#N)C#N (stereo not given) | . | 1% | 45µM* | . | 1% | .
O=C(c1cccn2c(=O)c3ccccc3nc12)N1CCN(c2ccccn2)CC1 | 30% | 1% | -28% | -4% | 9% | .
O=C(CCCc1nc2ccccc2s1)NNC(=O)CCN1CCN(Cc2ccccc2)CC1 | 12% | -22% | 35µM* | -10% | -7% | -4
FC(F)(F)c1ccccc1CN1CCN(C2CCCCCC2)CC1 | ? | 50µM* | 2.5µM* | 6.3µM* | -11% | -7
